Shown are actives, neighbours in structure and some others; about 4.1% of the full set was active somewhere.
rCAG binder: binders of r(CAG) RNA repeats, primary screen, biochemical, fluorescence; r(CAG) RNA repeat, TO-PRO-1 dye displacement fluorescence; inhibition, % at 3 µM; hit rate 1.3% among 370,000;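 active means inhibition above the plate cutoff, the mean of all test compounds on that plate plus 3 SD, cut at about 35% in these data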;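 further: higher means more dye released from RNA so lower well fluorescence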
LEDGF integ inh: blockers of LEDGF/p75-dependent integrase strand transfer – biochemical, TR-FRET, high throughput, primary screen; HIV-1 integrase (with human LEDGF/p75); inhibition, % at 3.7 µM; TR-FRET IN-LEDGF/p75 DNA integration, Eu/Cy5; hit rate 0.64% among 370,000;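 active means inhibition above the screen-wide mean plus 3 SD, cut at about 13% in these data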;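 further: signal is the Cy5 over europium emission ratio at 671 and 618 nm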
MBD2 DNA inh: inhibitors of MBD2 binding to methylated DNA, primary screen, biochemical, TR-FRET, DNA-binding domain, human | AID 686964, 2013 | MBD2 binding to methylated oligonucleotide | inhibition, % at 4.4 µM | Methyl-CpG-binding domain protein 2 (Homo sapiens), Q9UBB5 | hit rate 0.31% among 370,000; in the data active means inhibition above about 13%
ABHD5-PLIN5 inh: ABHD5-PLIN5 interaction inhibitors, primary screen, cell lysate, split luciferase complementation, luminescence. Perilipin-5 (Homo sapiens) + 1-acylglycerol-3-phosphate O-acyltransferase ABHD5 (Homo …. Split G. princeps luciferase complementation, 4 h. inhibition, % at 4 µM. AID 602281, 2012. hit rate 0.78% among 360,000;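 active means inhibition above the mean inhibition across every tested compound plus 3 SD, cut at about 22% in these data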
UHRF1 MBD2 ctr: UHRF1 methylated DNA binding inhibitors, primary screen, counter-screen for MBD2 inhibitor project, biochemical, TR-FRET, human UHRF1, single concentration; UHRF1 binding to methylated oligo; inhibition, % at 4.4 µM; hit rate 0.75% among 370,000; in the data active means inhibition above about 21%;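 further: UHRF1 SRA domain binding a hemimethylated CpG hairpin DNA probe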
Target sequence (Q96T88 whole entry, looked up, the tested form may be a part): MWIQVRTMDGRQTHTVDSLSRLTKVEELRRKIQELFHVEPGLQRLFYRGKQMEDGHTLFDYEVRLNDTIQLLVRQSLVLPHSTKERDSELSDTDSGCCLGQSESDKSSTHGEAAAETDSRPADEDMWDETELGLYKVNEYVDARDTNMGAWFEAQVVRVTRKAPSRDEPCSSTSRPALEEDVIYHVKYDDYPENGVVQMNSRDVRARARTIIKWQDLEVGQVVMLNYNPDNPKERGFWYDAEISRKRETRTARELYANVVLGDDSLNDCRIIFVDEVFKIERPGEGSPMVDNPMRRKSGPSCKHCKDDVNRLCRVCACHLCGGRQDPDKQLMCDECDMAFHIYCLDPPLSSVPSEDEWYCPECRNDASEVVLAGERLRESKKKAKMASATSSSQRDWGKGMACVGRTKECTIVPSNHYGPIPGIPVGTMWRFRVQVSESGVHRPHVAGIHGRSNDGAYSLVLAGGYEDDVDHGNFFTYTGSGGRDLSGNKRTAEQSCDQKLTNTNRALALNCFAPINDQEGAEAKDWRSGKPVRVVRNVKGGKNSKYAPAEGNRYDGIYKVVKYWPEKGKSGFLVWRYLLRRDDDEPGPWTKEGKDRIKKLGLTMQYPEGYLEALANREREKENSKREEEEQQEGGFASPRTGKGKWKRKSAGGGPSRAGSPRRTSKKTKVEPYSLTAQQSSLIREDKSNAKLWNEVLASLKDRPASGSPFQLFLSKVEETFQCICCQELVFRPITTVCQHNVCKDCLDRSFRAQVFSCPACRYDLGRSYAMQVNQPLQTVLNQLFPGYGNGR
PRMT1 FP inh: PRMT1 methyltransferase inhibitors, primary screen, biochemical, fluorescence polarization; Protein arginine N-methyltransferase 1 (Homo sapiens), Q99873; inhibition, % at 2.79 µM; hit rate 1.3% among 370,000; recombinant PRMT1, activity-based probe fluorescence polarization;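 active means inhibition above about 21% made by adding two undisclosed values, limit read from the data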
ABHD5-PLIN5 conf: ABHD5-PLIN5 interaction inhibitors, confirmation, biochemical, luminescence; shares compounds with ABHD5-PLIN5 inh; inhibition, % at 4 µM; hit rate 67% among 2,200; AID 651612, 2012; in the data active means inhibition above about 23%
HNF4 split-luc: HNF4 dimerization inhibitors, counter-screen for ABHD5-PLIN5 interaction inhibitor project, biochemical, split-luciferase complementation, luminescence. shares compounds with ABHD5-PLIN5 inh. inhibition, % at 4 µM. hit rate 77% among 2,200. AID 651674, 2012;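 active means mean inhibition across replicate wells exceeding the computed hit threshold, cut at about 13% in these data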;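 further: light from luciferase halves that rejoin when HNF4 fusion proteins dimerize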
Hits are given with their value; – = inactive; · = not tested or not shown; ! = not confirmed by another sample.

SMILES	rCAG binder	LEDGF integ inh	MBD2 DNA inh	ABHD5-PLIN5 inh	UHRF1 MBD2 ctr	PRMT1 FP inh	ABHD5-PLIN5 conf	HNF4 split-luc
Cc1[nH][nH]c(=O)c1N=Nc1ccccc1Cl	–	–	–	–	–	–	·	·
c1cc2c(cc1C1CCCCC1)c1c3n2CCCNC3CCC1 (configuration not stated)	–	–	–	27	–	–	–	–
N#Cc1c(NC(=O)CSc2ncccn2)oc(-c2ccccc2)c1-c1ccccc1	–	–	–	–	–	–	·	·
CCN1CCN(CCNC(=O)c2ccc3c(c2)N(Cc2ccc(F)cc2)C(=O)/C(=C/c2ccccc2)S3)CC1	–	–	–	24	–	–	–	–
CCOC(=O)Nc1ccc(C(=O)/C=C/c2ccccc2)cc1	–	–	–	42	–	–	60	44
CCCC(=O)NC(c1cccc([N+](=O)[O-])c1)c1ccc2cccnc2c1O (configuration not stated)	–	–	–	29	–	–	26	–
O=C(OCCCN1CCC2(CCCCC2)C1=O)c1ccccc1	–	–	–	·	–	–	·	·
COC(=O)c1cc(NC(=O)c2ccccc2)c(=O)oc1C	–	–	–	–	–	–	·	·
O=C1C=C(NC2=CC3OC(c4ccccc4)OCC3OC2=O)CCC1 (configuration not stated)	–	–	–	26	–	–	87	95
CC(=O)Nc1ccc(C(=O)OCC(=O)c2cccc([N+](=O)[O-])c2)cc1	–	–	–	–	–	–	·	·
CC(C)C(=O)NC(=S)Nc1ccc(S(=O)(=O)Nc2nccs2)cc1	–	–	–	–	–	–	·	·
NC(=O)C(C(=O)/C=C/c1ccc(Cl)cc1)=C1SCCS1	–	–	–	33.8	–	–	56.4	34.1
COc1cccc(C(=O)/C=C/c2ccc(OCC#N)c(OC)c2)c1	–	–	–	55	–	–	86	77
Cc1nc2c(o1)CCc1ccccc1C2N1CCN(C)CC1 (configuration not stated)	–	–	–	57!	–	–	40	–
Cc1ccccc1S(=O)Cc1ccc(C(=O)N2CCN(C(=O)c3ccco3)CC2)o1 (configuration not stated)	–	–	–	75	–	–	–	–
CC(C)C[C@H]1COc2cc(NCCO)ccc2S(=O)(=O)N1	–	–	–	·	–	–	·	·
COc1ccc(/C=C/C(=O)c2cc3cccc(OC)c3oc2=O)cc1	–	–	–	37.5	–	–	64.1	52.9
O=C1NN(c2ccccc2)C(=O)C1=Cc1ccccc1O	–	–	–	–	–	–	·	·
Cc1cc(Br)c2nc(-c3ccc(F)cc3)c(Cc3cccc(Cl)c3)n2c1	–	–	–	·	–	–	·	·
O=C(COC(=O)CCC(=O)c1ccc(Cl)cc1)NCc1ccco1	–	–	–	25	–	–	–	–
O=C1Cc2ccccc2Sc2ccccc21	–	–	–	39	–	–	–	12
C#CCOCCOCCOCCNc1nc(N2CCN(C(=O)CCCCCCCCCCNC(=O)[C@H](CCC(=O)O)n3cc(CCCCCN)nn3)CC2)nc(N2CCN(C(=O)CCCCCCCCCCNC(=O)[C@@H]([C@H](C)O)n3cc(C)nn3)CC2)n1	·	·	·	27	·	·	–	–
Cc1cc(C)c(C(=O)/C=C/c2cccc3ccccc23)c(=O)[nH]1	–	–	–	54	–	–	64	61
Clc1cccc2c1Sc1ccccc1CC2N1CCNCC1 (configuration not stated)	–	–	–	31	–	–	–	–
CC1(C)CC(=O)C(=Cc2cn(CCC#N)nc2-c2ccc(F)cc2)C(=O)C1	–	–	–	23	–	–	45	38
SMILES	rCAG binder	LEDGF integ inh	MBD2 DNA inh	ABHD5-PLIN5 inh	UHRF1 MBD2 ctr	PRMT1 FP inh	ABHD5-PLIN5 conf	HNF4 split-luc
CC1=CC(=C2N=C(c3ccccc3)OC2=O)C=C(C)O1	–	–	–	–	–	–	·	·
Cc1ccnc(N2CCC(C(=O)NNC(=O)c3ccccc3)CC2)n1	–	–	–	–	–	–	·	·
COc1ccc(S(=O)(=O)NC(=O)C2(C)CCN2C(=O)Cc2cc(C)cc(C)c2)cc1OC (configuration not stated)	–	–	–	–	–	–	·	·
O=C1/C(=C\c2ccc(Cl)cc2)CCC1CNc1ccc(Cl)cc1 (configuration not stated)	–	–	–	36.9	–	–	59.8	79.9
Cc1ccc(S(=O)(=O)N2C[C@H]3n4c(=O)ccc(=O)n4C[C@H](OC(=O)NCc4ccccc4)[C@@]3(O)C2)cc1	–	–	–	–	–	–	·	·
CC1(C(=O)NS(=O)(=O)c2ccccc2)CCN1C(=O)C1(c2ccc(Cl)cc2)CC1 (configuration not stated)	–	–	–	–	–	–	·	·
CN(C)CCOc1ccc(-c2c(-c3ccsc3)sc3ccccc23)cc1	–	–	–	29	–	–	–	–
COc1cc(C)cc(C(=O)C=Cc2ccccc2)c1O	–	–	–	64.1	–	–	94.6	75.2
CCC[C@H]1[C@@H](NC(=O)NCC)CC[C@@]23CCCN2C(=O)CCC[C@@H]13	·	–	–	·	–	–	·	·
Cc1ccc2nc(NC(=O)c3ccccc3F)sc2c1	–	–	–	–	–	–	·	·
COc1ccc(/C=N/n2c(-c3ccc(C)cc3)n[nH]c2=S)cc1OC	–	–	–	–	–	–	·	·
COc1ccc(S(=O)(=O)N(C(=O)c2ccco2)c2cc3sc(=O)oc3c3ccccc23)cc1	98	–	–	97	–	94	–	110
CCOC(=O)C1CCCN(C(=O)c2cc(Nc3ccc(OC)c(OC)c3)nc3ccccc23)C1 (configuration not stated)	–	–	–	29	–	–	45	–
CC(=O)OC1CC2C(C)(C)C(=O)C=CC2(C)C2CCC3(C)C(c4ccoc4)OC(=O)C4OC43C12C (configuration not stated)	–	–	–	24	–	–	42	34
O=C(C=Cc1ccccn1)c1ccccc1	–	–	–	79.0	–	–	92.8	103.0

Screening results as filed in PubChem.
